Records with an inconclusive call do not appear. Unmarked numbers belong to inactive results. Calls come from the whole dose curve; as a rule, active = well fitted activation curve with a large enough effect in the repeat runs; inconclusive = weak or mixed curves; inactive = flat fitted curve, though single readings scatter. Non-standard residues stand in square brackets, D forms with d. Residues, ends and D or L forms follow the SMILES beside them. *: point of attachment. Sta = CC(C)C[C@H](N)[C@@H](O)CC(=O)O; Isovaleryl = CC(C)CC(=O)*
Experiment: Caspase-3/7 induction in HepG2 cells by small molecules, qHTS assay (AID 1346978); note: nearly all actives have a fitted effect of over 15% in size
Conditions: HepG2 caspase-3/7 activation, Caspase-Glo luminescence, 17 h; series mostly up to 92.4 µM; caspase activation: at the top concentration
Text: National Center for Advancing Translational Sciences [NCATS] NIH Chemical Genomics Center [NCGC] U.S. Environmental Protection Agency [EPA] National Institutes of Environmental Health Sciences [NIEHS] National Toxicology Program [NTP] Assay overview: Apoptosis is a process of programmed cell death and plays a central role in the development of multicellular organisms. It is a highly regulated process and induces cell death by activating caspases, which are the members of cysteine aspartic acid-specific protease (caspase) family. Caspases involved in apoptosis are classified by their mechanism of action as initiator caspases (caspase-2, -8, -9 and -10) and executioner caspases (caspase-3, -6, and -7). Inhibition of apoptosis results in number of cancers, autoimmune diseases, inflammatory diseases and viral infection. To identify small molecule compounds that induce apoptosis, a homogeneous, luminescent Caspase-Glo 3/7 assay was used. Wild type HepG2 cells were used to screen Tox21 libraries for identifying caspase-3/7 activity inducers.
Assay Protocol Summary: HepG2 cells were dispensed at 2,000 per well in 5uL of culture medium into white solid bottom 1536-well plates (Corning Life Sciences, Corning, NY) using a Multidrop Combi (Thermo Scientific, Waltham, MA) dispenser. The assay plates were incubated at 37 C and 5% CO2 for 5hr, and then 23nL of compounds dissolved in DMSO and positive control were transferred using a Pintool station (Wako, San Diego, CA). The assay plates were incubated at 37C and 5% CO2 for 17hr. For caspase-3/7 activity read, 4uL of Caspase-Glo 3/7 reagent (Promega Corporation, Madison, WI) was added to each well of the assay plates using Flying Reagent Dispenser (FRD, Aurora Discovery, San Diego, CA) and incubated the assay plates at room temperature for 30min. The luminescence signal was quantified using a ViewLux plate reader (Perkin Elmer, Shelton, CT).
% is set by controls: 0 for no effect and ±100 for the full control effect.

Row | SMILES | caspase activation
1 | CN(C)CCC[C@@]1(c2ccc(F)cc2)OCc2cc(C#N)ccc21 | -0.61% [at 42.5 µM]
2 | CCNC(=O)C(C)OC(=O)Nc1ccccc1 (stereo not given) | -0.213%
3 | O=Cc1ccccc1S(=O)(=O)O | -0.0868%
4 | C=CC(=O)OCC[N+](C)(C)C | -2.19%
5 | C=CC(=O)OCCOCCOCC | 1.48%
6 | C[C@H]1COc2c(C3(N)CC3)c(F)cc3c(=O)c(C(=O)O)cn1c23 | 0.583% [at 42.5 µM]
7 | CCOC(=O)CC | -0.577%
8 | CC(C)(C)OC=O | 0.652%
9 | Clc1ccc2c(c1)Nc1ccccc1S2 | -6.77% [at 42.5 µM]
10 | CC/C=C/CCCCCCCCCCOC(C)=O | -1.72%
11 | CC(C)OC(=O)C(C(=O)OC(C)C)=C1SC=CS1 | 2.48% [at 42.5 µM]
12 | CC(C)OCCO | 0.315%
13 | c1coc(Cn2cccc2)c1 | 0.113%
14 | Cc1cc(C)c(C)c(C)c1 | 0.245%
15 | O=C1Nc2ccccc2C1=O | -2.43%
16 | O=S(=O)(O)CC(O)CCl (stereo not given) | -3.01%
17 | C=C(C)C(=O)OCCCC | -0.75%
18 | CCCCCCCCS(=O)(=O)O | -7.13%
19 | CCCCCCCCCCCCCC(=O)OCC | -0.266%
20 | C[Si](C)(C)O[Si](O)(O)O | -1.19%

Row | SMILES | caspase activation
21 | CC(CN1CC(=O)NC(=O)C1)N1CC(=O)NC(=O)C1 (stereo not given) | 3.3%
22 | CNC(C)=O | 0.226%
23 | CCCCS | 0.173%
24 | C=COCCCCO | -2.08%
25 | CCC(C)SSC(C)CC (stereo not given) | 0.0257%
26 | CCO[Si](CC(C)C)(OCC)OCC | -0.425%
27 | CC(C)CC(=O)N[C@H](C(=O)N[C@H](C(=O)N[C@@H](CC(C)C)[C@@H](O)CC(=O)N[C@@H](C)C(=O)N[C@@H](CC(C)C)[C@@H](O)CC(=O)O)C(C)C)C(C)C (Isovaleryl-VV[Sta]A[Sta]-OH) | 0.895% [at 42.5 µM]
28 | C/C=C(\C)C=O | 2.29%
29 | O=C1c2ccccc2C(=O)N1CO | -0.306%
30 | COC(=O)c1ccccc1Cl | 0.261%
31 | C=CCN1CCc2nc(N)sc2CC1 | 0.0145% [at 42.5 µM]
32 | COc1cc(S(N)(=O)=O)cc(C(=O)O)c1OC | 0.078% [at 42.5 µM]
33 | OCCC(F)(F)C(F)(F)C(F)(F)C(F)(F)C(F)(F)C(F)(F)F | 1.75%
34 | CCCC[O][Al]([O]CCCC)[O]CCCC | -0.842%
35 | Cc1ccc(NC(N)=O)cc1 | -2.14%
36 | COC(=O)/C=C(\C)CCC=C(C)C | -0.0074%
37 | CNCCc1ccccn1 | -1.25% [at 42.5 µM]
38 | CC(=O)c1ccc(O)c(C(N)=O)c1 | 1.25% [at 42.5 µM]
39 | CCOC(=O)c1ccc(N(C)C)cc1 | -0.869%
40 | CC(C)c1cc(C(C)C)cc(C(C)C)c1 | -0.337%
